In the supplement of paper PMC11732987, “Enantioselective OTUD7B fragment discovery through chemoproteomics screening and high-throughput optimisation” (Communications Chemistry, 2025):

Assays:
Assay in all cases: log2 ratio of Biotin-Ahx-Ub-VS probe labelling (compound/DMSO); higher = less target engagement, active = hit call of the paper (q ≤ 0.05, log2 ratio ≤ -1)
Conditions in all cases: treatment time: 3 h
[1] = compound: CCC1N(CCc2sccc12)C(=O)CCl
How it was run: (§1)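 HEK293T lysate (495 µg per sample, in Tris/CHAPS/IGEPAL buffer with protease inhibitors) was treated in triplicate with compound at 50 or 200 µM or with DMSO for 3 h. It was then treated with Biotin-Ahx-Ub-VS (0.5 µM final) for 1 h. Labelled DUBs were NeutrAvidin-enriched, digested with LysC and trypsin, and run by diaPASEF LC-MS/MS. Median-normalised label-free quantities gave average log2 ratios compound/DMSO by unpaired t-test, using proteins with ≥2 unique peptides.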

[2] = compound: CN1c2ccccc2C(CS1(=O)=O)NC(=O)CCl
How it was run: as §1

[3] = compound: Cl.ClCC(=O)N1CCc2ncncc2C1
How it was run: as §1

[4] = compound: Cl.Cn1ncc2C(CCCc12)NC(=O)CCl
How it was run: as §1

[5] = compound: ClCC(=O)NC1CCOc2ccccc12
How it was run: as §1

[6] = compound: ClCC(=O)NC1CCCc2ccccc12
How it was run: (§2)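 The values are mean compound-versus-vehicle ratios derived by unpaired t-test. For 3 h, triplicate HEK293T lysate samples (495 µg each) were treated with compound at a series of concentrations or with vehicle, after which Biotin-Ahx-Ub-VS was added to 0.5 µM final for 1 h. Labelled deubiquitinases were enriched with NeutrAvidin, digested with LysC and trypsin, and analysed by diaPASEF LC-MS/MS. Ratios are log2 values from global-median-normalised Spectronaut label-free quantities, using proteins with two or more unique peptides.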

[7] = compound: ClCC(=O)N[C@@H]1CCCc2ccccc12
How it was run: as §2

[8] = compound: ClCC(=O)N[C@H]1CCCc2ccccc12
How it was run: as §2

[9] = compound: CCC1N(CCc2cc(OC)c(Cl)cc12)C(=O)CCl
How it was run: as §1

[10] = compound: CCCC1N(CCc2cc(OC)c(OC)cc12)C(=O)CCl
How it was run: as §1

Measured: log2 ratio of Biotin-Ahx-Ub-VS probe labelling

USP7 (UniProt Q93009)
UniProt Q93009, sequence (Q93009 whole entry, looked up): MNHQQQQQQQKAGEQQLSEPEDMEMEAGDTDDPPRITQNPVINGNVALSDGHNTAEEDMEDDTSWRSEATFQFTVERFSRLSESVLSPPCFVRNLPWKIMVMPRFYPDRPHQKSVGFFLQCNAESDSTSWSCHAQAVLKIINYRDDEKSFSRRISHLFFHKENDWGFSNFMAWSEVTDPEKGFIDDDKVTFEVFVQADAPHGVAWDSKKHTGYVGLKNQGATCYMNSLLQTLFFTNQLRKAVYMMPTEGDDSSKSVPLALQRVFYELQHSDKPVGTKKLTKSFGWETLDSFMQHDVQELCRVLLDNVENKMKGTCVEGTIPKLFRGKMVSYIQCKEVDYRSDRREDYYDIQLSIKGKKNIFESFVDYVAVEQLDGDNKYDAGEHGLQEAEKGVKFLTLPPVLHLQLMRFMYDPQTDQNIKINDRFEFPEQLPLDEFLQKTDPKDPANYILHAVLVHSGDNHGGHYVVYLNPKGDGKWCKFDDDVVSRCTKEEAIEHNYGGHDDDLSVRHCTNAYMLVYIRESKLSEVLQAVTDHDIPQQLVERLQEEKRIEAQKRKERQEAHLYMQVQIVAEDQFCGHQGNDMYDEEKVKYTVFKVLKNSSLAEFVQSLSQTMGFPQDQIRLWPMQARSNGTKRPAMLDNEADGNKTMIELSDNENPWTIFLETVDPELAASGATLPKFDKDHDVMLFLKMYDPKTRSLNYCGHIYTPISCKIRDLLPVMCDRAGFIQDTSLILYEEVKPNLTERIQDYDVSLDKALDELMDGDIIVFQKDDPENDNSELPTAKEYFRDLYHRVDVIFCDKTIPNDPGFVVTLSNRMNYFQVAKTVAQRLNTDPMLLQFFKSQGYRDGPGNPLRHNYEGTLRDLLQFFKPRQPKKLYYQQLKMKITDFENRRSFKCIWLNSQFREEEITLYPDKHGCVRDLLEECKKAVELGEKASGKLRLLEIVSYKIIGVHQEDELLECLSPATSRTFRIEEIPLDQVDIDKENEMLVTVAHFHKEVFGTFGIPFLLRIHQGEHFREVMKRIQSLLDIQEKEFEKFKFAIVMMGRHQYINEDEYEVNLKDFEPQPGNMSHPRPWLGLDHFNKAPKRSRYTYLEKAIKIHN
inactive: [1]; compound concentration: 50uM -0.421 | [2]; compound concentration: 50uM -0.133 | [2]; compound concentration: 200uM -0.121 | [3]; compound concentration: 50uM -0.0285 | [3]; compound concentration: 200uM -0.558 | [4]; compound concentration: 50uM 0.09 | [4]; compound concentration: 200uM -0.0475 | [5]; compound concentration: 50uM -0.0159 | [5]; compound concentration: 200uM -0.18 | [6]; compound concentration: 0.78uM -0.0291 | [6]; compound concentration: 1.56uM 0.0294 | [6]; compound concentration: 3.13uM -0.0887 | [6]; compound concentration: 6.25uM -0.0846 | [6]; compound concentration: 12.5uM -0.0893 | [6]; compound concentration: 25uM -0.157 | [6]; compound concentration: 50uM -0.0846 | [6]; compound concentration: 100uM -0.00996 | [6]; compound concentration: 200uM -0.173 | [7]; compound concentration: 0.78uM -0.245 | [7]; compound concentration: 1.56uM -0.104 | [7]; compound concentration: 3.13uM -0.126 | [7]; compound concentration: 6.25uM -0.0886 | [7]; compound concentration: 12.5uM -0.122 | [7]; compound concentration: 25uM -0.125 | [7]; compound concentration: 50uM -0.161 | [7]; compound concentration: 100uM -0.145 | [7]; compound concentration: 200uM -0.261 | [8]; compound concentration: 0.78uM -0.0919 | [8]; compound concentration: 1.56uM -0.155 | [8]; compound concentration: 3.13uM -0.109 | [8]; compound concentration: 6.25uM 0.00463 | [8]; compound concentration: 12.5uM -0.0828 | [8]; compound concentration: 25uM -0.0804 | [8]; compound concentration: 50uM -0.017 | [8]; compound concentration: 100uM -0.124 | [8]; compound concentration: 200uM -0.255 | [9]; compound concentration: 50uM -0.321 | [10]; compound concentration: 50uM -0.397
active: [1]; compound concentration: 200uM -1.24 | [9]; compound concentration: 200uM -1.17 | [10]; compound concentration: 200uM -1.18

USP48 (UniProt Q86UV5)
UniProt Q86UV5, sequence (Q86UV5 whole entry): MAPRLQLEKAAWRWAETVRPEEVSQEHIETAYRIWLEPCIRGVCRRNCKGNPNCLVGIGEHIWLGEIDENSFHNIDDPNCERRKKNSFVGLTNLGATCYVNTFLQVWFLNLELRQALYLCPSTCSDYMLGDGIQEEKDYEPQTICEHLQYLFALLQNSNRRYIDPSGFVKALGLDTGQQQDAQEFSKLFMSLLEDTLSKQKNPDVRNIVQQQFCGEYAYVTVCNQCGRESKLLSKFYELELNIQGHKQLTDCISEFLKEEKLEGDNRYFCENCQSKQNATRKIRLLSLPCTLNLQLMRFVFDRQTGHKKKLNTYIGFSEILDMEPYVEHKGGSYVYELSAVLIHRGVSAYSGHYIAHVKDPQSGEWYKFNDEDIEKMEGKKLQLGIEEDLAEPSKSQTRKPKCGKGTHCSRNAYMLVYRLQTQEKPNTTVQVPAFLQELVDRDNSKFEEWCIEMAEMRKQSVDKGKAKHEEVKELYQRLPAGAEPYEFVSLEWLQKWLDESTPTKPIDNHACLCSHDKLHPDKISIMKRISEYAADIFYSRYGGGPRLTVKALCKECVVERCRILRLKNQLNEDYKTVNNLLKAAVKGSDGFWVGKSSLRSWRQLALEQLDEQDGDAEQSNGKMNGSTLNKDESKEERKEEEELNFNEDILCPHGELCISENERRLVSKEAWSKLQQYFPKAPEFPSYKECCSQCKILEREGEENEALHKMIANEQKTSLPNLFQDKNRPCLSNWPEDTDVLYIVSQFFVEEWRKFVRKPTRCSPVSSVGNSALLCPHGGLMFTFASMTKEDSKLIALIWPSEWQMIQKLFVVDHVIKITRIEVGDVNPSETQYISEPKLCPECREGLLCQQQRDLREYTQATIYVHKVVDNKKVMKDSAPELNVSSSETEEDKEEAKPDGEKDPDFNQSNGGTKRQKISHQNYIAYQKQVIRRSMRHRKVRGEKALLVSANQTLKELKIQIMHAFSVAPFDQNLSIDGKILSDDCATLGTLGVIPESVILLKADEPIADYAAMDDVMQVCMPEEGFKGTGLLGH
inactive: [1]; compound concentration: 50uM 0.0438 | [1]; compound concentration: 200uM -0.229 | [2]; compound concentration: 50uM -0.0584 | [2]; compound concentration: 200uM -0.173 | [3]; compound concentration: 50uM 0.0472 | [3]; compound concentration: 200uM -0.0578 | [4]; compound concentration: 50uM 0.11 | [4]; compound concentration: 200uM -0.141 | [5]; compound concentration: 50uM -0.181 | [5]; compound concentration: 200uM 0.181 | [6]; compound concentration: 0.78uM -0.207 | [6]; compound concentration: 1.56uM -0.126 | [6]; compound concentration: 3.13uM -0.133 | [6]; compound concentration: 6.25uM -0.353 | [6]; compound concentration: 12.5uM -0.196 | [6]; compound concentration: 25uM -0.157 | [6]; compound concentration: 50uM -0.212 | [6]; compound concentration: 100uM -0.103 | [6]; compound concentration: 200uM -0.378 | [7]; compound concentration: 0.78uM -0.118 | [7]; compound concentration: 1.56uM 0.0156 | [7]; compound concentration: 3.13uM -0.424 | [7]; compound concentration: 6.25uM -0.193 | [7]; compound concentration: 12.5uM -0.0735 | [7]; compound concentration: 25uM -0.174 | [7]; compound concentration: 50uM -0.19 | [7]; compound concentration: 100uM -0.106 | [7]; compound concentration: 200uM -0.351 | [8]; compound concentration: 0.78uM -0.189 | [8]; compound concentration: 1.56uM -0.192 | [8]; compound concentration: 3.13uM -0.141 | [8]; compound concentration: 6.25uM -0.00525 | [8]; compound concentration: 12.5uM -0.0911 | [8]; compound concentration: 25uM -0.00111 | [8]; compound concentration: 50uM -0.0046 | [8]; compound concentration: 100uM -0.171 | [8]; compound concentration: 200uM -0.203 | [9]; compound concentration: 50uM -0.171 | [9]; compound concentration: 200uM -0.314 | [10]; compound concentration: 50uM -0.217 | [10]; compound concentration: 200uM -0.148
